Assay results published in the OligoGym collection.

Biological target: SPOCK1
Assay: pooled miR-30 sensor sort-seq; sequence = guide strand
Details: shRNA
Also: reference of the scale not given here.

**Q.** TAATCATCGTCTCGAAAGCGGT was tested. Which sensor-assay potency score (higher = more potent) did it give?
**A.** -1.33

**Q.** How did the sensor-assay potency score (higher = more potent) turn out when TTGTCTGTGCAGGCACTCCTTT was run?
**A.** -0.821

**Q.** How did the sensor-assay potency score (higher = more potent) turn out when TTCCGCAACTCCTTGTCTGTGC was run?
**A.** 0.679

Biological target: SPOPL
Assay: as above
Details: shRNA

**Q.** For TGTAACACCAGCTTTCTGCTAT, which sensor-assay potency score (higher = more potent) is on record?
**A.** 0.257

**Q.** Which sensor-assay potency score (higher = more potent) does the source give for TTCTTCGCACATGACCTTCAGC here?
**A.** -0.607

**Q.** Which sensor-assay potency score (higher = more potent) does the source give for TATTTGTATTAGTATGTCCTGA here?
**A.** -0.376

**Q.** For TGTCGAAGTACACTGCACCTAT, which sensor-assay potency score (higher = more potent) is on record?
**A.** -0.0442

**Q.** For TTGAACTTTTTAACACTTCACC, which sensor-assay potency score (higher = more potent) is on record?
**A.** -1.27

**Q.** With TTAACCTGTGTGTAACACCAGC as the sequence, how does the sensor-assay potency score (higher = more potent) read?
**A.** -0.559

**Q.** Which sensor-assay potency score (higher = more potent) does the source give for TCGCACATGACCTTCAGCCGTT here?
**A.** -0.42

**Q.** With AAATTTTACTACTTTAACCTGT as the sequence, how does the sensor-assay potency score (higher = more potent) read?
**A.** 0.191

**Q.** How did the sensor-assay potency score (higher = more potent) turn out when TAAAAACTGGAGATCGAGCTGC was run?
**A.** 0.265

**Q.** TTTACTACTTTAACCTGTGTGT was tested. Which sensor-assay potency score (higher = more potent) did it give?
**A.** -0.00218

**Q.** For TACTACTTTAACCTGTGTGTAA, which sensor-assay potency score (higher = more potent) is on record?
**A.** -0.323

**Q.** TTTTGCTCGAACTTCACTTTTG was tested. Which sensor-assay potency score (higher = more potent) did it give?
**A.** -1.29

Biological target: SPRR2B
Assay: as above
Details: shRNA

**Q.** How did the sensor-assay potency score (higher = more potent) turn out when TTGCTATCAGGGAACATCATGG was run?
**A.** -0.524

**Q.** Which sensor-assay potency score (higher = more potent) does the source give for TTCCCAGGCACACAGCTGCAGC here?
**A.** -1.61

**Q.** How did the sensor-assay potency score (higher = more potent) turn out when TTAGAAAGGAAACCTTTTGCTA was run?
**A.** -0.743

**Q.** Which sensor-assay potency score (higher = more potent) does the source give for TCTTTCTGCTGAAGCTCTGGGA here?
**A.** -0.772

**Q.** With TAAGGGGAAAGAAGCTCCCTAT as the sequence, how does the sensor-assay potency score (higher = more potent) read?
**A.** -0.405

**Q.** How did the sensor-assay potency score (higher = more potent) turn out when TTGCACAGGTGGTAGAAGCTCA was run?
**A.** -0.478

**Q.** TCCATGATAAGCTTTGATGAGA was tested. Which sensor-assay potency score (higher = more potent) did it give?
**A.** -1.51

**Q.** How did the sensor-assay potency score (higher = more potent) turn out when ATACTTTGGCTGGCAGGGTGGG was run?
**A.** -1.37

**Q.** How did the sensor-assay potency score (higher = more potent) turn out when TGAAGCTCTGGGAACTGACAAA was run?
**A.** -1.43

**Q.** For TTTGCTATCAGGGAACATCATG, which sensor-assay potency score (higher = more potent) is on record?
**A.** -1.04

**Q.** TATGAATCCATGATAAGCTTTG was tested. Which sensor-assay potency score (higher = more potent) did it give?
**A.** -0.839

**Q.** Which sensor-assay potency score (higher = more potent) does the source give for TCTGGGAACTGACAAAGCCAAG here?
**A.** -1.68

Biological target: SPSB2
Assay: as above
Details: shRNA

**Q.** For TTCTCTGAACAGTCTTTGGGGT, which sensor-assay potency score (higher = more potent) is on record?
**A.** -0.466

**Q.** For TCTCTCTGGCACCTCCAGCTGC, which sensor-assay potency score (higher = more potent) is on record?
**A.** -1.35

**Q.** For TAGTGGTCAGTCTGCAGCGGGG, which sensor-assay potency score (higher = more potent) is on record?
**A.** -1.67

**Q.** How did the sensor-assay potency score (higher = more potent) turn out when TTGACCTCGATGTTCTCTGAAC was run?
**A.** -1.03

**Q.** With TAGCAGACTGTCATAGCCTTGA as the sequence, how does the sensor-assay potency score (higher = more potent) read?
**A.** -0.29

**Q.** Which sensor-assay potency score (higher = more potent) does the source give for TTTGGGGTTCCAACCGTGGCGC here?
**A.** -1.17

**Q.** With TTGATTTCCGCAGAGCTTGGGT as the sequence, how does the sensor-assay potency score (higher = more potent) read?
**A.** -0.0773

**Q.** How did the sensor-assay potency score (higher = more potent) turn out when ATGTTCTCTGAACAGTCTTTGG was run?
**A.** -1.78

**Q.** With TTGAATAGCCCCTCTTACCCCG as the sequence, how does the sensor-assay potency score (higher = more potent) read?
**A.** -0.468

**Q.** TTGTGGCGCACACACAGGCGGC was tested. Which sensor-assay potency score (higher = more potent) did it give?
**A.** -1.68

**Q.** How did the sensor-assay potency score (higher = more potent) turn out when TAGCGTAGCCCAGAGTTCCCTC was run?
**A.** -0.633

**Q.** How did the sensor-assay potency score (higher = more potent) turn out when TTGCTCTGATGGTACAGCTTCC was run?
**A.** -0.719
